Data taken from PubChem BioAssay (NCATS).
Results filed as inconclusive are left out. Entries that show only a call come without a potency. Active and inactive are the calls of the source. Calls follow the shape of the dose curve; as a rule, active = well fitted inhibition curve with a large enough effect; inconclusive = small, poorly fitted or top-dose-only effect; inactive = no such curve, though single readings can be large or run the other way.
Potency is read from the fitted curve at half-maximal effect.

Assay: qHTS assay for measurement of the activity of small molecule inhibitors on Zika virus induced Caspase-3 activity in human astrocytoma cells (AID 1224859)
Conditions: SNB-19 ZIKV-induced caspase-3/7, luminescence, 6 h; series mostly up to 45.7 µM
In short: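 SNB-19 astrocytoma cells, 250/well, pretreated 1 h with compounds, then Zika virus at 2 FFU/cell for 6 h at 37 C; Caspase-Glo 3/7 luminescence after 30 min; percent inhibition normalised to uninfected and infected controls.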
In the case of `Clc1ccccc1C(c1ccccc1)(c1ccccc1)n1cccn1`, the Potency is reported as “inactive”.
For `O=C(N[C@@H](COc1ccc2[nH]c(=O)[nH]c2c1)c1ccccc1)c1cccn(Cc2ccc(F)c(F)c2)c1=O`, the Potency was “inactive”.
With `CCOC(=O)c1cncn1[C@H](C)c1ccccc1` the Potency was “inactive”.
In the case of `CC(=O)OCC1=C(C(=O)O)N2C(=O)[C@@H](N)[C@@H]2SC1`, the Potency is reported as “inactive”.
With `CC[C@@H](C(N)=O)N1CCCC1=O` the Potency was “inactive”.
With `COc1cc([C@@H]2c3cc4c(cc3[C@@H](O)C3COC(=O)C32)OCO4)cc(OC)c1O` (stereo partly specified) the Potency was “inactive”.
For `CCCC[N+]1(C)[C@H]2CC(OC(=O)[C@H](CO)c3ccccc3)C[C@H]1[C@H]1O[C@H]12` (stereo partly specified), the Potency was “inactive”.
In the case of `CN(C)[C@@H]1C(=O)C(C(N)=O)=C(O)[C@@]2(O)C(=O)C3=C(O)c4c(O)cccc4[C@@](C)(O)[C@H]3[C@H](O)[C@@H]12`, the Potency is reported as “inactive”.
In the case of `C[C@]12CC[C@@H]3[C@@H](CCC4=CC(=O)CC[C@@H]43)[C@@H]1CC[C@@H]2OC(=O)CCc1ccccc1`, the Potency is reported as “inactive”.
In the case of `CC(C)(C)c1cc(C=C(C#N)C#N)cc(Br)c1O`, the Potency is reported as “inactive”.
In the case of `CCNC(=O)CC1N=C(c2ccc(Cl)cc2)c2cc(OC)ccc2-n2c(C)nnc21` (stereo unspecified), the Potency is reported as “inactive”.
For `c1ccc2c(CN3CCNCC3)cccc2c1`, the Potency was “inactive”.
In the case of `CC(N[C@H]1C[C@H]1c1ccccc1)c1ccc2c(c1)OCCO2` (stereo partly specified), the Potency is reported as “inactive”.
In the case of `O=S(=O)(F)Cc1ccccc1`, the Potency is reported as “inactive”.
In the case of `CC(=CCCC1=CCC(C2=CC(=O)OC2O)OC1O)CCC1=C(C)CCCC1(C)C` (stereo unspecified), the Potency is reported as “inactive”.
For `CC(C)[C@]12O[C@@H]1[C@@H]1O[C@]13[C@]1(O[C@H]1C[C@@H]1C4=C(CC[C@@]13C)C(=O)OC4)[C@H]2O`, the Potency was “inactive”.
For `Cc1[nH]nc2ccc(-c3cncc(OC[C@@H](N)Cc4c[nH]c5ccccc45)c3)cc12`, the Potency was “inactive”.
With `CC(=O)N(C)c1cccc(-c2ccnc3c(C(=O)c4cccs4)cnn23)c1` the Potency was “inactive”.
For `CC=C(C)C(=O)N[C@@H](c1ccccc1)[C@@H](O)C(=O)O[C@H]1C[C@@]2(O)[C@@H](OC(=O)c3ccccc3)[C@@H]3[C@]4(OC(C)=O)CO[C@@H]4C[C@H](O)[C@@]3(C)C(=O)[C@H](OC(C)=O)C(=C1C)C2(C)C`, the Potency was “inactive”.
In the case of `O=C(NCC1CCOCC1)c1cnc(Nc2ccc(Cl)cc2Cl)nc1C(F)(F)F`, the Potency is reported as 8.33 µM (active).
With `CCOP(=O)(OCC)C(C)NC(=O)N(CCCl)N=O` (stereo unspecified) the Potency was “inactive”.
With `CC=C(C)C(=O)O[C@H]1C(C)=C2[C@@H]3OC(=O)[C@@](C)(O)[C@@]3(O)[C@@H](OC(=O)CCC)C[C@](C)(OC(C)=O)[C@@H]2[C@@H]1OC(=O)CCCCCCC` the Potency was “inactive”.
With `CC(C)(C)[C@]1(O)C[C@@H]2OC(=O)C[C@@]23C(=O)O[C@@H]2OC(=O)[C@H](O)C213` (stereo partly specified) the Potency was “inactive”.
In the case of `CSCC[C@@H](NC(=O)[C@@H](Cc1ccccc1)NC(=O)CNC(=O)CNC(=O)[C@@H](N)Cc1ccc(O)cc1)C(=O)O`, the Potency is reported as “inactive”.
With `CC[C@@]1(O)C(=O)OCc2c1cc1n(c2=O)Cc2cc3ccccc3nc2-1` the Potency was “inactive”.
For `O=C(Oc1ccc([N+](=O)[O-])cc1)N1CCN(Cc2cccc(Oc3ccccc3)c2)CC1`, the Potency was “inactive”.
In the case of `CCN1C[C@]2(OC(=O)c3ccccc3NC(C)=O)CC[C@H](OC)[C@@]34[C@H]5CC6[C@@H](OC)C[C@](O)(C(C[C@@H]23)[C@@H]14)[C@@]5(O)[C@@H]6OC`, the Potency is reported as “inactive”.
In the case of `C[C@@H]1CC[C@H]2[C@@H](C)C(=O)O[C@@H]3O[C@@]4(C)CC[C@H]1[C@]32OO4`, the Potency is reported as “inactive”.
In the case of `NC1=NC(=O)N2CC12` (stereo unspecified), the Potency is reported as “inactive”.
For `COc1ccc(N(C(=O)Oc2c(C)cccc2C)c2ccnc(Nc3ccc(N4CCN(C)CC4)cc3)n2)c(OC)c1`, the Potency was “inactive”.
In the case of `CC(C)(O)C(=O)Nc1ccc([N+](=O)[O-])c(C(F)(F)F)c1`, the Potency is reported as “inactive”.
In the case of `C#C[C@]1(O)C=C[C@@H]2[C@@H]3CCC4=CC(=O)CC[C@@H]4[C@H]3CC[C@@]21CC`, the Potency is reported as “inactive”.
With `CC1(N2CCC(n3c([C@@H]4CCCNC4)nc4ccccc43)CC2)CCCCCCC1` the Potency was “inactive”.
For `C[C@]12CC[C@H]3[C@@H](CCC4=CC(=O)CC[C@@]43C)[C@H]1CC[C@H]2O`, the Potency was “inactive”.
For `O=C(Oc1ccc([N+](=O)[O-])cc1)N1CCC(C(O)(c2ccc3c(c2)OCO3)c2ccc3c(c2)OCO3)CC1`, the Potency was “inactive”.
In the case of `C[C@]12CC[C@H](O)CC1=CC[C@H]1[C@H]3CCC(=O)[C@@]3(C)CC[C@@H]12`, the Potency is reported as “inactive”.

Assay: qHTS Screen of the MIPE 4.0 Collection Against Ewings Sarcoma (RDES) (AID 1259252); also: nearly all actives have a fitted effect of over 35% in size
Conditions: RD-ES Ewing sarcoma viability, CellTiter-Glo, 48 h; series mostly up to 45.8 µM
In short: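 Here, cells in 5% FBS RPMI were exposed for two days (48 h) to compound dilutions added four hours after plating. ATP-based CellTiter-Glo luminescence measured viability, normalized to vehicle and no-cell blanks.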
For `Clc1ccccc1C(c1ccccc1)(c1ccccc1)n1cccn1`, the Potency was 1.05 µM (active).
With `O=C(N[C@@H](COc1ccc2[nH]c(=O)[nH]c2c1)c1ccccc1)c1cccn(Cc2ccc(F)c(F)c2)c1=O` the Potency was 23.5 µM (active).
With `CC(=O)OCC1=C(C(=O)O)N2C(=O)[C@@H](N)[C@@H]2SC1` the Potency was “inactive”.
For `CC[C@@H](C(N)=O)N1CCCC1=O`, the Potency was “inactive”.
With `COc1cc([C@@H]2c3cc4c(cc3[C@@H](O)C3COC(=O)C32)OCO4)cc(OC)c1O` (stereo partly specified) the Potency was 0.0235 µM (active).
For `CCCC[N+]1(C)[C@H]2CC(OC(=O)[C@H](CO)c3ccccc3)C[C@H]1[C@H]1O[C@H]12` (stereo partly specified), the Potency was “inactive”.
In the case of `CN(C)[C@@H]1C(=O)C(C(N)=O)=C(O)[C@@]2(O)C(=O)C3=C(O)c4c(O)cccc4[C@@](C)(O)[C@H]3[C@H](O)[C@@H]12`, the Potency is reported as “inactive”.
In the case of `C[C@]12CC[C@@H]3[C@@H](CCC4=CC(=O)CC[C@@H]43)[C@@H]1CC[C@@H]2OC(=O)CCc1ccccc1`, the Potency is reported as “inactive”.
For `CCNC(=O)CC1N=C(c2ccc(Cl)cc2)c2cc(OC)ccc2-n2c(C)nnc21` (stereo unspecified), the Potency was 13.2 µM (active).
In the case of `c1ccc2c(CN3CCNCC3)cccc2c1`, the Potency is reported as “inactive”.
In the case of `O=S(=O)(F)Cc1ccccc1`, the Potency is reported as 0.0418 µM (active).
For `CC(=CCCC1=CCC(C2=CC(=O)OC2O)OC1O)CCC1=C(C)CCCC1(C)C` (stereo unspecified), the Potency was 18.7 µM (active).
With `CC(C)[C@]12O[C@@H]1[C@@H]1O[C@]13[C@]1(O[C@H]1C[C@@H]1C4=C(CC[C@@]13C)C(=O)OC4)[C@H]2O` the Potency was “inactive”.
In the case of `Cc1[nH]nc2ccc(-c3cncc(OC[C@@H](N)Cc4c[nH]c5ccccc45)c3)cc12`, the Potency is reported as 0.209 µM (active).
With `CC=C(C)C(=O)N[C@@H](c1ccccc1)[C@@H](O)C(=O)O[C@H]1C[C@@]2(O)[C@@H](OC(=O)c3ccccc3)[C@@H]3[C@]4(OC(C)=O)CO[C@@H]4C[C@H](O)[C@@]3(C)C(=O)[C@H](OC(C)=O)C(=C1C)C2(C)C` the Potency was “inactive”.
With `CCOP(=O)(OCC)C(C)NC(=O)N(CCCl)N=O` (stereo unspecified) the Potency was “inactive”.
For `CC=C(C)C(=O)O[C@H]1C(C)=C2[C@@H]3OC(=O)[C@@](C)(O)[C@@]3(O)[C@@H](OC(=O)CCC)C[C@](C)(OC(C)=O)[C@@H]2[C@@H]1OC(=O)CCCCCCC`, the Potency was 0.148 µM (active).
In the case of `CC(C)(C)[C@]1(O)C[C@@H]2OC(=O)C[C@@]23C(=O)O[C@@H]2OC(=O)[C@H](O)C213` (stereo partly specified), the Potency is reported as “inactive”.
With `CSCC[C@@H](NC(=O)[C@@H](Cc1ccccc1)NC(=O)CNC(=O)CNC(=O)[C@@H](N)Cc1ccc(O)cc1)C(=O)O` the Potency was “inactive”.
In the case of `CC[C@@]1(O)C(=O)OCc2c1cc1n(c2=O)Cc2cc3ccccc3nc2-1`, the Potency is reported as 0.0132 µM (active).
In the case of `O=C(Oc1ccc([N+](=O)[O-])cc1)N1CCN(Cc2cccc(Oc3ccccc3)c2)CC1`, the Potency is reported as “inactive”.
In the case of `CCN1C[C@]2(OC(=O)c3ccccc3NC(C)=O)CC[C@H](OC)[C@@]34[C@H]5CC6[C@@H](OC)C[C@](O)(C(C[C@@H]23)[C@@H]14)[C@@]5(O)[C@@H]6OC`, the Potency is reported as “inactive”.
For `C[C@@H]1CC[C@H]2[C@@H](C)C(=O)O[C@@H]3O[C@@]4(C)CC[C@H]1[C@]32OO4`, the Potency was 18.7 µM (active).
For `NC1=NC(=O)N2CC12` (stereo unspecified), the Potency was “inactive”.
In the case of `COc1ccc(N(C(=O)Oc2c(C)cccc2C)c2ccnc(Nc3ccc(N4CCN(C)CC4)cc3)n2)c(OC)c1`, the Potency is reported as 1.87 µM (active).
With `CC(C)(O)C(=O)Nc1ccc([N+](=O)[O-])c(C(F)(F)F)c1` the Potency was 14.8 µM (active).
With `C#C[C@]1(O)C=C[C@@H]2[C@@H]3CCC4=CC(=O)CC[C@@H]4[C@H]3CC[C@@]21CC` the Potency was “inactive”.
For `C[C@]12CC[C@H]3[C@@H](CCC4=CC(=O)CC[C@@]43C)[C@H]1CC[C@H]2O`, the Potency was “inactive”.
In the case of `O=C(Oc1ccc([N+](=O)[O-])cc1)N1CCC(C(O)(c2ccc3c(c2)OCO3)c2ccc3c(c2)OCO3)CC1`, the Potency is reported as 16.6 µM (active).
For `C[C@]12CC[C@H](O)CC1=CC[C@H]1[C@H]3CCC(=O)[C@@]3(C)CC[C@@H]12`, the Potency was 4.18 µM (active).
